Experimental data: PubChem BioAssay AID720532 (National Center for Advancing Translational Sciences (NCATS), 2013)
Where “and” joins values, the source holds several entries; their conditions need not be identical. Equal values may be shown once. In all, about 18,000 compounds went through this assay and about 1,200 (6.7%) were called active. Another 16% or so got no clear call; they are omitted. The full list was thinned out, with actives kept by preference. Values without a mark were called inactive. The call rests on the fitted dose curve; tested in HEK293 cells.

experiment: qHTS for Inhibitors of binding or entry into cells for Marburg Virus; conditions: Marburg virus pseudotype entry/binding inhibition, cell-based; series mostly up to 49.2 µM; activity change, negative = inhibition: at the top concentration
On the % scale 0 is the no-effect control and ±100 the full control effect; potency means the concentration at half of the fitted maximal effect.

Structure (SMILES) | activity change, negative = inhibition | Potency
COc1cccc([C@@H]2Oc3ccc(OC)cc3C(=O)[C@@H]2OC(=O)Nc2cc(OC)c(OC)c(OC)c2)c1 | 12.9% [at 8.59 µM] | –
COC(=O)N[C@@H](c1ccccc1)[C@]1(C(=O)OC)CCCC1=O | -27.3% [at 8.59 µM] | –
CC(C)(CO)CNC(=O)c1ccc2[nH]c(O)c(N=Nc3ccc(S(N)(=O)=O)cc3)c2c1 | 65% | –
C[C@@H]1C(c2ccc(F)cc2)=NN(c2ccc(Br)cc2)[C@H]1C(=O)N1CCOC1=O | inactive | –
CCOC(=O)C1=C(C(=O)OCC)C(C(=O)OCC)N(S(=O)(=O)C(F)(F)F)c2ccccc21 (centres undefined) | 4.82% | –
CCCCC/C=C\C/C=C\C/C=C\CCCCCCC(N)=O | -17.1% | –
O=S1(=O)CC(N2CCN(CCO)CC2)CN1C1CCCC1 (centres undefined) | 20.9% | –
CC[C@H](C)[C@H](NC(=O)[C@H](CCCNC(=N)N)NC(=O)[C@H](CCCNC(=N)N)NC(=O)[C@H](CC(C)C)NC(=O)[C@H](Cc1ccccc1)NC(=O)CNC(=O)CNC(=O)[C@@H](N)Cc1ccc(O)cc1)C(=O)N[C@@H](CCCNC(=N)N)C(=O)N1CCC[C@H]1C(=O)N[C@@H](CCCCN)C(=O)N[C@@H](CC(C)C)C(=O)N[C@@H](CCCCN)C(=O)N[C@@H](Cc1c[nH]c2ccccc12)C(=O)N[C@@H](CC(=O)O)C(=O)N[C@@H](CC(N)=O)C(=O)N[C@@H](CCC(N)=O)C(=O)O | 5.11% | –
CCCN(C/C=C\I)[C@@H]1CCc2cccc(O)c2C1 | – | 25.1 µM (active)
CC(C)c1cc(C(=O)N2CCOc3ccc(CN4CCC(Oc5cccnc5)CC4)cc3C2)n[nH]1 | 25.6% | –
CC(C)[C@@H](CC(=O)N[C@@H]1CCNC[C@H]1C(=O)N[C@H](CC(=O)N[C@@H](CCC(=O)O)CC(=O)O)Cc1ccccc1)NC(=O)C[C@H](CO)NC(=O)[C@@H]1CNCC[C@H]1N | 1.1% | –
Cc1ccc(S(=O)(=O)N2CCC(=O)N([C@H](COCc3ccccc3)Cc3ccccc3)CC2)cc1 | 6.8% | –
CCN(CC)CCCC(C)Nc1ccnc2cc(Cl)ccc12 (centres undefined) | – | 10 µM (active) and 5.01 µM (active)
O=C(Nc1cc(C(=O)Nc2ccc(S(=O)(=O)O)cc2)cc(C(=O)Nc2ccc(S(=O)(=O)O)cc2)c1)Nc1cc(C(=O)Nc2ccc(S(=O)(=O)O)cc2)cc(C(=O)Nc2ccc(S(=O)(=O)O)cc2)c1 | -1.03% | –
COCOCCn1cc(CN2CCS(=O)(=O)N(Cc3ccc(-c4cccc(N(C)C)c4)cc3)C(CC(C)C)C2=O)nn1 (centres undefined) | 4.51% | –
S=C(NCCCc1cnc[nH]1)NCCCN(Cc1ccc(Cl)c(Cl)c1)c1ccc(Br)cn1 | – | 20 µM (active)
CCCCC/C=C\CC1OC1CCCCCCCC(=O)O (centres undefined) | inactive | –
COc1ccccc1CNc1ncnc2ccc(-c3c(C)noc3C)cc12 | 8.89% | –
CN1CCC[C@@H]1CCO[C@](C)(c1ccccc1)c1ccc(Cl)cc1 | – | 14.1 µM (active) and 28.2 µM (active)
COc1cc(OC)c2c(c1Cl)OC1(C2=O)C(O)=CC(=O)CC1C (centres undefined) | -5.71% | –
CC[C@@]12C=C(/C=C/c3ccccc3)[C@](CC)(C1)[C@H](c1ccccc1)CC2=O | -11% | –
NC[C@@H]1O[C@H](O[C@@H]2[C@H](O[C@@H]3O[C@H](CO)[C@@H](COC[C@H]4O[C@@H](CN)[C@@H](O)[C@@H](O)[C@@H]4N)[C@@H]3O)[C@@H](O)[C@@H](N)C[C@H]2N)[C@@H](N)[C@H](O)[C@@H]1O | 2.02% [at 17.8 µM] | –
CNCC[C@H](Oc1ccc(C(F)(F)F)cc1)c1ccccc1 | – | 3.98 µM (active) and 8.91 µM (active)
CCOC(=O)CN1C(=O)NC(c2cccs2)C(C(=O)OC)=C1C (centres undefined) | -16.9% [at 8.59 µM] | –
O=C(O)C1CCCN(CCC=C(c2ccccc2)c2ccccc2)C1 (centres undefined) | inactive | –

Structure (SMILES) | activity change, negative = inhibition | Potency
COC(=O)C12C[C@H](C)C3C(C)C(c4ccccc4C31)N2C(=O)C(F)(F)F (some centres undefined) | -25.2% [at 8.59 µM] | –
COC(=O)c1cc(C(=O)OC)n2ccc3cc(OC)c(OC)cc3c12 | 51.8% [at 8.59 µM] | –
C[C@H]1C/C=C/[C@@H]2[C@@H]3O[C@]3(C)[C@@H](C)[C@H]3[C@H](Cc4ccccc4)NC(=O)[C@]32OC(=O)O/C=C/[C@](C)(O)C1=O | – | 0.251 µM (active)
CC(C)[C@H]1CC[C@@H](C)C[C@H]1O | -12.9% | –
COCC(=O)Nc1cc(C(=O)N2CCCC(c3ccccc3)CC2)c2c(c1)nc(-c1ccncc1)n2C (centres undefined) | 10.9% | –
COC(=O)[C@H]1[C@@H](c2ccccc2)NC(=O)O[C@@H]1C | 55.5% [at 8.59 µM] | –
COc1ccc2[nH]cc(CCNCc3ccc(Br)cc3)c2c1 | – | 15.8 µM (active)
C=CCOC(=O)NC(c1ccc(F)c(F)c1)C(C(=O)COC)C(=O)OC (centres undefined) | inactive | –
COCCN1C(=O)N[C@@H](CCc2ccccc2)[C@H](C(C)=O)[C@H]1C | -2.21% [at 8.59 µM] | –
COc1cccc([C@@H]2Oc3ccc(Br)cc3C(=O)[C@H]2OC(=O)NCCc2ccc(OC)c(OC)c2)c1 | 52.3% | –
O=C(O)C1CCN(c2ncnc3ccc(-c4ccccc4C(F)(F)F)cc23)CC1 | – | 112 µM (active)
COC(=O)C1(C(C)=O)CC2=CC[C@H]3C(=O)N(c4ccccc4)C(=O)[C@H]3[C@@H]2Cc2ccccc2[C@@H]1C[N+](=O)[O-] (some centres undefined) | inactive | –
O=S1(=O)CC(O)c2cc(Br)ccc2N1Cc1cccc(F)c1 (centres undefined) | 25.4% | –
Nc1nc2nc(Cl)[nH]c2c(=O)[nH]1 | 7.94% | –
CC[C@H](C)[C@H](NC(=O)[C@@H](N)CCC(=O)O)C(=O)N[C@@H](CC(C)C)C(=O)N[C@@H](CC(=O)O)C(=O)N[C@H](C(=O)N1CCC[C@H]1C(=O)N[C@@H](CO)C(=O)N[C@H](C(=O)O)[C@@H](C)O)C(C)C | -3.43% | –
CCCCN1CC(COCc2ccccc2)OCCS1(=O)=O (centres undefined) | 8.55% | –
CCOC(=O)C1=C(C)c2ccccc2OC1C(=O)OCC (centres undefined) | -10.6% | –
OC[C@H]1O[C@H](C#Cc2ccccc2)C=C[C@H]1O | 19.6% [at 8.59 µM] | –
CCOC(=O)N1CCN(Cc2ccc3c(c2)CN(C(=O)c2cccc(-n4cccn4)c2)CCO3)CC1 | -8.81% | –
COC(=O)C=C[C@H]1c2ccccc2[C@@H](OC)[C@@H]1C | 16.3% [at 8.59 µM] and -4.37% [at 8.59 µM] | –
COc1cccc([C@H](O)Cn2cc(-c3ccc(CON=C(C)C)cc3)nn2)c1 | 7.92% [at 8.59 µM] | –
CC(C)CNc1cccc2c1S(=O)(=O)N[C@H](CC(C)C)CO2 | 21.9% | –
CCCCC/C=C\C/C=C\CCCCCCCCCC(N)=O | -10.4% | –
C[C@H]1CCC[C@@]2(C)CCCC[C@]12O | -16% | –
